Experiment [1] concerns Plasmodium falciparum Sir2 (PF13_0152, Sir2A). Nature of the experiment: Plasmodium falciparum Sir2A binding compounds – biochemical, small-molecule microarray, 635 nm fluorescence, primary screen (AID 1098).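 Also: score merges spot fluorescence intensity with its signal-to-noise ratio.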 Conditions: fluorescence 635 nm, higher = more signal.
Experiment [2] can be described thus: probe aDKK1 binding to arrayed compounds – biochemical, biotinylated probe, 635/667 nm fluorescence, primary screen (AID 1099).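 Also: score merges 667nm spot fluorescence with signal to noise across triplicate slides.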 Conditions: small-molecule microarray, higher = more signal.
Experiment [3] is described as follows: probe aCHRDL2 binding to arrayed compounds – biochemical, biotinylated probe, 635/667 nm fluorescence, primary screen (AID 1100). Conditions: small-molecule microarray, higher = more signal.
Experiment [4] can be described thus: change in splice reporter luminescence, either direction, cell-based, HEK293, spliceosome inhibition project, primary screen (AID 1101).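 Also: HEK293 cells carrying a splicing-competent luciferase reporter gene; test concentration not given here.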 Conditions: HEK293 splicing luciferase reporter, 24 h, higher = more signal, called active from +8 up or from −8 down.
The target of experiment [5] is Fibroblast growth factor 10 (Homo sapiens) (UniProt O15520). As to the kind of experiment: compounds binding fibroblast growth factor 10 – biochemical, small-molecule microarray, 635 nm fluorescence, primary screen (AID 1102). Conditions: FGF10 binding, fluorescence 635 nm, higher = more signal.
Experiment [6] deals with glycogen synthase kinase-3 (GSK3A per assay name; protocol says GSK3B). As to the kind of experiment: compounds binding glycogen synthase kinase-3 – biochemical, small-molecule microarray, 635 nm fluorescence, GSK3A, primary screen (AID 1103). Also: the record names both GSK3A and GSK3B. Conditions: fluorescence 635 nm, higher = more signal.
For experiment [7], the target named is Epidermal growth factor receptor (Homo sapiens) (UniProt P00533). Nature of the experiment: compounds binding epidermal growth factor receptor – biochemical, small-molecule microarray, 635 nm fluorescence, primary screen (AID 1104).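 Also: score merges 667 nm emission intensity with spot signal to noise over triplicate slides.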 Conditions: EGFR binding, higher = more signal.
In experiment [8] the target is Follistatin-related protein 3 (Homo sapiens) (UniProt O95633). Nature of the experiment: compounds binding follistatin-related protein 3 – biochemical, small-molecule microarray, 635 nm fluorescence, primary screen (AID 1105).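 Also: score merges emission near 667 nm and signal to noise per printed spot across three slides.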 Conditions: FSTL3 binding, higher = more signal.
Experiment [9] deals with Dickkopf-related protein 1 (Homo sapiens) (UniProt O94907). As to the kind of experiment: small molecules binding DKK1 protein – biochemical, small-molecule microarray, 635 nm fluorescence scan, primary screen (AID 1106).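 Also: score merges emission near 667 nm with signal to noise over three replicate slides.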 Conditions: higher = more signal.
The subject of experiment [10] is Inhibin beta A chain (activin A). As to the kind of experiment: small molecules binding activin A – biochemical, small-molecule microarray, 635 nm fluorescence scan, primary screen (AID 1107).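 Also: mouse activin A protein probed at 4.33 µg/mL on printed slides; score merges bound-protein fluorescence near 667 nm with spot signal-to-noise.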 Conditions: INHBA, higher = more signal.
The subject of experiment [11] is Human papillomavirus type 1a protein E7 (residues 44-93). As to the kind of experiment: small molecules binding HPV E7 44-93 – biochemical, small-molecule microarray, residues 44-93, 635 nm fluorescence, primary screen (AID 1108).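 Also: E7 fragment applied at 1 µg/mL in TBST for 1 h at 4 C; score combines spot fluorescence with its signal to noise ratio.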 Conditions: fluorescence 635 nm, higher = more signal.
Experiment [12] can be described thus: hepatitis C replication reporter changes, two-sided – Huh7 cells, luciferase reporter, HCV replication inhibitor project, primary screen (AID 1109).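 Also: huh7 hepatoma cells harbouring a luciferase neomycin HCV replicon reporter; luciferase luminescence as measure of HCV replicon replication; test concentration not given here.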 Conditions: Huh7 HCV replicon luciferase reporter, 48 h; higher = more signal. For orientation: Reporter assays use an easily measured gene product as a stand-in for the process of interest.
In experiment [13] the target is Left-right determination factor 2 (Homo sapiens) (UniProt O00292). As to the kind of experiment: small molecules binding LEFTY2 protein – biochemical, small-molecule microarray, 635 nm fluorescence scan, primary screen (AID 1110). Conditions: higher = more signal.
The target of experiment [14] is Calmodulin-1 (Homo sapiens) (UniProt P0DP23). As to the kind of experiment: small molecules binding calmodulin-1 with EGTA – biochemical, small-molecule microarray, Cy5-labelled CALM1, profiling panel (AID 1111).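 Also: labelled calmodulin applied in Tris saline Tween buffer holding calcium plus EGTA and DTT.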 Conditions: Cy5-CALM1 binding fluorescence, higher = more signal.
For experiment [15] the target is unchanged. As to the kind of experiment: small molecules binding Ca-loaded calmodulin-1 – biochemical, small-molecule microarray, Cy5-labelled CALM1, plus calcium, artefact control for SMM control-protein annotation, profiling panel (AID 1112).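 Also: score merges spot fluorescence with signal to noise from triplicate slides.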 Conditions: Cy5-CALM1 binding fluorescence, higher = more signal.
A short description of experiment [16]: probe aWnt5a binding to arrayed compounds – biochemical, biotinylated probe, 635/667 nm fluorescence, primary screen (AID 1113).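 Also: score merges 667 nm fluorescence intensity with signal-to-noise per printed feature.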 Conditions: small-molecule microarray, higher = more signal.
Experiment [17] is described as follows: probe aShh binding to arrayed compounds – biochemical, biotinylated probe, 635/667 nm fluorescence, primary screen (AID 1114).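 Also: probe is biotin-labelled aShh protein from a stem cell growth factor screen; measures binding of labelled protein to compounds printed on the slide; score merges feature fluorescence at 667 nm with signal-to-noise.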 Conditions: small-molecule microarray, higher = more signal.
Experiment [18] is described as follows: probe aNog binding to arrayed compounds – biochemical, biotinylated probe, 635/667 nm fluorescence, primary screen (AID 1115).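 Also: probe is biotinylated aNog protein used at 0.15 µg/mL for 1 h at 4 C; z-score combines 667 nm fluorescence of each spot with its signal to noise.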 Conditions: small-molecule microarray, higher = more signal.
For experiment [19], the target named is Torsin-1A-interacting protein 1 (Homo sapiens) (UniProt Q5JTV8). Nature of the experiment: compound microarray binding of lysate hLAP1 – cell lysate, small-molecule microarray, COS7 lysate, 635/667 nm fluorescence, primary screen (AID 1116). Conditions: 635 nm fluorescence, higher = more signal.
Experiment [20] deals with Alpha-bungarotoxin (Bungarus multicinctus) (UniProt P60615). Nature of the experiment: compounds binding labelled alpha-BTX control protein – biochemical, small-molecule microarray, Alexa647 label, 635/667 nm fluorescence, artefact control for SMM control protein annotation, profiling panel (AID 1117). Conditions: alpha-BTX-A647 binding fluorescence, higher = more signal.

Activity calls are given as the source filed them.

Fibroblast growth factor 10 (Homo sapiens), sequence (O15520 whole entry, looked up): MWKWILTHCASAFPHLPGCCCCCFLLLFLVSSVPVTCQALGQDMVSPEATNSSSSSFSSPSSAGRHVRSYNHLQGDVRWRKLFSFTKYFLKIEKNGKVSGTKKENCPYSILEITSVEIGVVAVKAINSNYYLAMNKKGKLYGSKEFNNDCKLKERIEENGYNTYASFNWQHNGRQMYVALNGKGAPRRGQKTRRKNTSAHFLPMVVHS
Torsin-1A-interacting protein 1 (Homo sapiens), sequence (Q5JTV8 whole entry, looked up): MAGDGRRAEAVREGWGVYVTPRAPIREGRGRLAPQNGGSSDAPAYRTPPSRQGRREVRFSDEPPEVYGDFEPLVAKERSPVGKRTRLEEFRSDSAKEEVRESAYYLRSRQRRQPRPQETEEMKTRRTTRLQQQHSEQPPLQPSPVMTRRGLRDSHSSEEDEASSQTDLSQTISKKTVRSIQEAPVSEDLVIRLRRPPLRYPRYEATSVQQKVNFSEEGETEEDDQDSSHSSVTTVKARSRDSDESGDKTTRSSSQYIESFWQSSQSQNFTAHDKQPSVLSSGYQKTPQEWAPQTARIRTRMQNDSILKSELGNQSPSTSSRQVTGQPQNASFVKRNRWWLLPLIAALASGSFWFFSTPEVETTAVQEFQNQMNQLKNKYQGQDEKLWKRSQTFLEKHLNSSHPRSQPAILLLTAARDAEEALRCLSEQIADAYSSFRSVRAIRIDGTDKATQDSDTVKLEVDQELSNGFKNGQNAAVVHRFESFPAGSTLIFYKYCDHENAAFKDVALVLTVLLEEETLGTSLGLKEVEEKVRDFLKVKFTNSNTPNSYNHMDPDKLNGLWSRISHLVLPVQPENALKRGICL
Alpha-bungarotoxin (Bungarus multicinctus), sequence (P60615 whole entry, looked up): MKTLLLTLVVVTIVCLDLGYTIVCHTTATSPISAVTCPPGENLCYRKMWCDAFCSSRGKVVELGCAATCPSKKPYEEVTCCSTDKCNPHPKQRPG
Follistatin-related protein 3 (Homo sapiens), sequence (O95633 whole entry, looked up): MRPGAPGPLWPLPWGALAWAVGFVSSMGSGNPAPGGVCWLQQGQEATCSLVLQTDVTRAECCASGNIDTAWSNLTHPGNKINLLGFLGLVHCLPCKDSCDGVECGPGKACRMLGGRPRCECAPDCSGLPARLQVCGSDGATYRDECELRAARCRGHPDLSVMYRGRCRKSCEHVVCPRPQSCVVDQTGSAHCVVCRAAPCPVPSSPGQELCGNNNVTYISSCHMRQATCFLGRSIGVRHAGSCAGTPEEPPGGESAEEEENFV
Dickkopf-related protein 1 (Homo sapiens), sequence (O94907 whole entry, looked up): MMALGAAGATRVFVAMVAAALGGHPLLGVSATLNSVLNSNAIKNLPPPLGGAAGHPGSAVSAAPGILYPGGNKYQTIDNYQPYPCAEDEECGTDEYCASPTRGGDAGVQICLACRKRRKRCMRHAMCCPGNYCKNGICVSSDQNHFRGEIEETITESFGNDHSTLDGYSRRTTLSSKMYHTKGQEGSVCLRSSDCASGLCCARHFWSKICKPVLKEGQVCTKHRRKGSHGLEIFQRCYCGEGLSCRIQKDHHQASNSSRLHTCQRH
Epidermal growth factor receptor (Homo sapiens), sequence (P00533 whole entry, looked up): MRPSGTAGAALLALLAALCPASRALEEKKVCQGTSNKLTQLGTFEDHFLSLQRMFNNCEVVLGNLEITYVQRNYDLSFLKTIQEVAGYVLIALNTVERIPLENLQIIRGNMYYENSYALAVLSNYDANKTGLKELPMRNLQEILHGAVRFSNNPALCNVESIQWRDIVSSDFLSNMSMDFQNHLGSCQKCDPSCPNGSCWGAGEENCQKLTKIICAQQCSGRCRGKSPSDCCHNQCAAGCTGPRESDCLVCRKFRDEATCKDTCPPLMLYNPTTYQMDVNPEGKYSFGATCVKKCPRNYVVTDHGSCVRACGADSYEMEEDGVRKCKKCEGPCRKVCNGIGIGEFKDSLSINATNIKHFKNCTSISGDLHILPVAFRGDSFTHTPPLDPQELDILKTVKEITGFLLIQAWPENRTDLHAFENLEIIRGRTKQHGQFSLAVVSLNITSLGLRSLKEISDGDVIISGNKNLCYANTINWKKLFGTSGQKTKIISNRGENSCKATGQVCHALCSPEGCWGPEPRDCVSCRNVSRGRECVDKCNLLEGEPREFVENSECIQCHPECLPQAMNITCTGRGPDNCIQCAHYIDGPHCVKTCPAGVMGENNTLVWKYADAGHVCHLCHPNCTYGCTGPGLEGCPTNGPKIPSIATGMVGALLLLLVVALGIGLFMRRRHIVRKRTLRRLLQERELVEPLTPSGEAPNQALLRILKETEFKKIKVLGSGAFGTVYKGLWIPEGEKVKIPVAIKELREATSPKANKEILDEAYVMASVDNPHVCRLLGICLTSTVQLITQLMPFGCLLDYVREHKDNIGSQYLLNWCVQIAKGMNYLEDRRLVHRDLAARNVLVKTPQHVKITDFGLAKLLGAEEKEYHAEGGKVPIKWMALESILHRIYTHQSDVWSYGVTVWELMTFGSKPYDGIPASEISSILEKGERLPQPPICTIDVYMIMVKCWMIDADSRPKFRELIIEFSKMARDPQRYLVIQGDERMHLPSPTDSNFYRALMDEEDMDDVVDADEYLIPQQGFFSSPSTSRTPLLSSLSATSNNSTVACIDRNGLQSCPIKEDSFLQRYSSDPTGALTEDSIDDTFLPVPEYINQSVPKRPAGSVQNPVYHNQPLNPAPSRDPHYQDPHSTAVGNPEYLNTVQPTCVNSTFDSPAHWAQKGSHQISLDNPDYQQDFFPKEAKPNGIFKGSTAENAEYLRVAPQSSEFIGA
Left-right determination factor 2 (Homo sapiens), sequence (O00292 whole entry, looked up): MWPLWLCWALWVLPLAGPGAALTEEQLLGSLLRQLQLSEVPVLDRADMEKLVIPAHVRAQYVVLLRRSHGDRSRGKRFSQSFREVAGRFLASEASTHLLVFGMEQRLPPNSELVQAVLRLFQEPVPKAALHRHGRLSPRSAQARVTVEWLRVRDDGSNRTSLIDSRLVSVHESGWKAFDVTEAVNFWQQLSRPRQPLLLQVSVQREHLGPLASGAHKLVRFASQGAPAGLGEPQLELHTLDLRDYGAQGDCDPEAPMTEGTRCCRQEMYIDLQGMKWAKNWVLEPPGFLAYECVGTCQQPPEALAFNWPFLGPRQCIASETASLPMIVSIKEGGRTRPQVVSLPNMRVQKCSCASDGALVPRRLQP

For the compound `COC(=O)[C@]1(Cc2ccccc2N=[N+]=[N-])N=C(c2ccc(OCCCO)cc2)O[C@@H]1c1ccccc1N=[N+]=[N-]`, the composite z-score in experiment [1] is 1.35; in experiment [2], 0.0046; in experiment [3], 0.191; in experiment [5] it was 0.0833; in [6], -0.383; in [7] it was -0.049. The composite z-score in [8] is 0.488; in experiment [9], -0.0862; in [10] it was 0.755; in experiment [11], -0.0688; in experiment [13], -0.0072; in [14], -0.062. Besides, the composite z-score was -0.374 in [15]; -0.129 in [16]; -0.138 in experiment [17]; -0.51 in experiment [18]; 0.412 in experiment [19]; 0.019 in experiment [20]. Besides, the z-score is -0.71 (inactive) in experiment [4] and -3.52 in experiment [12].

`COCCCNC(=O)[C@@]1(CCC(=O)OC(C)(C)C)N=C(c2ccc(OCCCO)cc2)O[C@H]1c1ccccc1CN=[N+]=[N-]`: the composite z-score in experiment [1] is 1.62; in experiment [2], 0.965; in experiment [3], 1.08; in experiment [5], 1.56; in experiment [6], 1.13; in [7], 0.123. Further, the composite z-score was 0.932 in [8]; 0.119 in experiment [9]; 0.471 in [10]; 1.49 in experiment [11]; -0.139 in [13]; 1.39 in experiment [14]. Also, the composite z-score worked out at 0.854 in experiment [15]; 0.112 in experiment [16]; 0.0898 in [17]; 1.36 in experiment [18]; 2.28 in experiment [19]; 2.19 in experiment [20]. Also, the z-score in [4] was -0.228 (inactive); in experiment [12], 0.43.

With `CC(C)(C)N1CC=CC23O[C@@H]4/C=C\CCCOC(=O)C4[C@H]2C(=O)N(CCO)[C@@H]3C1=O` (stereo not given in full), the composite z-score was 1.59 in experiment [1]; -0.0986 in experiment [2]; -0.0141 in experiment [3]; -0.142 in experiment [5]; -0.764 in [6]; -0.932 in experiment [7]. Moreover, the composite z-score in experiment [8] was -1.28; in experiment [9], -0.377; in experiment [10] it was 0.0995; in experiment [11] it was -0.365; in [13] it was -0.679; in [14], -0.0083. The composite z-score in [15] is 0.443; in experiment [16], -0.18; in experiment [17], 0.0121; in [18], -0.261; in experiment [19], -0.231; in experiment [20], -0.709. In addition, the z-score in [4] is -0.639 (inactive); in experiment [12] it was -0.95.

As for `O=C/C=C/c1ccc(Cl)cc1`, the composite z-score in experiment [1] was -0.34; in [2] it was -0.235; in experiment [3], 0.0073; in experiment [5], -0.513; in [6], -0.966; in experiment [7], -0.301. The composite z-score in experiment [8] is 0.0697; in [9], 0.0956; in experiment [10], 0.934; in [11], -1.74; in experiment [13], 0.163; in experiment [14], -0.925. The composite z-score in experiment [15] is -0.0367; in [16], -0.0846; in [17] it was -0.147; in experiment [18], -0.426; in experiment [19] it was -0.381; in experiment [20], 0.0933. Further, the z-score is -1.05 (inactive) in [4] and -0.482 in experiment [12].

On to `O=C(CS)NCCCCCCNC(=O)[C@H]1C[C@H]2C(=O)N3CCC[C@H]3C(=O)N2[C@H]1c1cccc(OCCO)c1`, for which the composite z-score in [1] was 1.86; in [2], -0.037; in experiment [3], -0.109; in experiment [5], 1.08; in [6], 1.34; in experiment [7], 0.543. The composite z-score in experiment [8] is 0.575; in [9], 0.904; in [10], 0.683; in experiment [11], 1.36; in experiment [13], 0.36; in [14], 0.803. The composite z-score was 0.0685 in [15]; -0.0236 in [16]; 0.251 in experiment [17]; -0.353 in experiment [18]; 0.557 in [19]; 0.383 in experiment [20]. In addition, the z-score in experiment [4] was 0.5 (inactive); in experiment [12], -0.36.

Turning to `CCOC(=O)C1=C[C@@H](CC)N(S(=O)(=O)c2ccc(C)cc2)[C@H]1c1ccccc1`, the composite z-score is 0.689 in [1]; -0.1 in [2]; 0.521 in experiment [3]; 0.769 in experiment [5]; 1.01 in experiment [6]; 0.586 in experiment [7]. For the same compound, the composite z-score in [8] amounted to 0.59; in experiment [9], 0.43; in experiment [10], 0.538; in experiment [11], 1.36; in [13] it was 0.0917; in [14] it was 1.07. In addition, the composite z-score in experiment [15] was 0.26; in [16], 0.0799; in [17], -0.0709; in [18] it was 0.925; in [19], 0.905; in experiment [20], 0.54. Besides, the z-score was 0.803 (inactive) in [4] and -2.23 in experiment [12].
